The values that follow come from PubChem BioAssay (EPA / NIEHS).

Assay [1] is described as follows: CCTE_Mundy_HCI_iCellGluta_NOG_NeuriteLength: CCTE's Neurite Outgrowth Assay in iCellGluta cells for Neurite Length, Mundy Lab (AID 2284318). The procedure, abridged: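 Automated high-content imaging of betaIII-tubulin (Alexa Fluor-488) and Hoechst-stained cells gave neurite length, normalized to the DMSO baseline.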
Assay [2] is described as follows: CCTE_Mundy_HCI_iCellGluta_NOG_NeuronCount: CCTE's Neurite Outgrowth Assay in iCellGluta cells for Neuron Count, Mundy Lab (AID 2284340).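 Note: cells fixed about 48 h after compound addition.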 In outline: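 Neuron count read by automated high-content imaging of Hoechst 33342 and betaIII-tubulin/Alexa Fluor-488 labelling in human iPSC glutamatergic neurons. Activity fitted relative to DMSO.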
Assay [3] can be described thus: CCTE_Mundy_HCI_iCellGluta_NOG_NeuriteCount: CCTE's Neurite Outgrowth Assay in iCellGluta cells for Neurite Count, Mundy Lab (AID 2284342).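 Note: chemical exposure about 48 hours starting 2 hours after plating.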
Assay [4] is described as follows: Tanguay_ZF_120hpf_DP24: Oregon State University Tanguay Lab 24 Hour Post-fertilization zebrafish Assay for Delayed Development (AID 2284390; active = hit-call score of the fitted dose curve at least 0.9, where 1 is the maximum; inactive = score below 0.9). The procedure, abridged:
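Dechorionated 5D wild-type zebrafish embryos exposed statically from 6 hpf, one per well, 0.64% DMSO final, 28 C, sealed and dark. Developmental progression scored at 24 hpf by brightfield as binary present/absent; dead embryos excluded.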

The nature of assay [5]: Tanguay_ZF_120hpf_CRAN: Oregon State University Tanguay Lab 120 Hour Post-fertilization zebrafish Assay for Craniofacial Malformation (AID 2284397; active = hit-call score of the fitted dose curve at least 0.9, where 1 is the maximum; inactive = score below 0.9). In outline:
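Dechorionated Tropical 5D wild-type zebrafish embryos, one per well, were statically exposed from 6 to 120 hpf at 28C in 0.64% DMSO, with 5uM trimethyltin chloride as positive control. Craniofacial malformation was scored present/absent by brightfield microscopy, relative to DMSO.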

Assay [6] in a line: Tanguay_ZF_120hpf_AXIS: Oregon State University Tanguay Lab 120 Hour Post-fertilization zebrafish Assay for Axial Malformation (AID 2284398; active = hit-call score of the fitted dose curve at least 0.9, where 1 is the maximum; inactive = score below 0.9). The procedure, abridged: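 Dechorionated 5D wild-type zebrafish embryos exposed statically, one per well, from 6 to 120 hpf at 28C, 0.64% DMSO. Axial malformation scored as present/absent by brightfield microscopy at 120 hpf; dead embryos not scored.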

Another assay concerns TTR (gene 7276). Put plainly: CCTE_GLTED_hTTR_0.5uM: CCTE's human Transthyretin (hTTR) Inhibition Assay, with 0.5uM TTR, Great Lakes Toxicology and Ecology Division (GLTED) Lab (AID 2284320; active = hit-call score of the fitted dose curve at least 0.9, where 1 is the maximum; inactive = score below 0.9). In outline:
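Cell-free displacement assay in which human TTR at 0.5 uM was incubated with test chemical for 2 h. Displacement of the ANSA probe was read by fluorescence at 380 nm excitation/475 nm emission. Loss of signal was fitted in the positive direction versus DMSO.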

The test system of the next assay is IYD (gene 389434). Description: CCTE_GLTED_hIYD: CCTE's human Iodotyrosine Deiodinase (xIYD) Inhibition Assay, Great Lakes Toxicology and Ecology Division (GLTED) Lab (AID 2284317).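 Note: cell-free human IYD enzyme made in baculovirus insect cells; iodide freed from monoiodotyrosine measured by cerium arsenite color change at 420 nm.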 In outline:
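First, recombinant human IYD (baculovirus-insect cells), MIT and chemical incubated 3 h. Next, iodide isolated on Dowex. Finally, Sandell-Kolthoff rate read at 420 nm, with platewise normalization to MNT and solvent controls.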

The nature of assay [7]: CCTE_Deisenroth_5AR_NBTE_donor: CCTE's 5alpha-reductase NanoBRET Target Engagement Assay […], Deisenroth Lab (AID 2284319; active = hit-call score of the fitted dose curve at least 0.9, where 1 is the maximum; inactive = score below 0.9). The conditions noted are these: actives raise or lower the signal. The procedure, abridged: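 Donor NanoLuc luminescence at 460-20 nm is the read-out, serving artifact detection. Transiently expressed SRD5A2-NanoLuc in HEK293T; 5 h total chemical exposure, testosterone tracer added for the final 2 h; fitting bidirectional relative to DMSO baseline.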
A general note: Bioluminescence resonance energy transfer reports proximity on the nanometre scale.

A short description of assay [8]: CCTE_Deisenroth_5AR_NBTE_acceptor: CCTE's 5alpha-reductase NanoBRET Target Engagement Assay - Autofluorescence Screen, Deisenroth Lab (AID 2284321; active = hit-call score of the fitted dose curve at least 0.9, where 1 is the maximum; inactive = score below 0.9;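 note: compound fluorescence in the acceptor channel under 460 nm excitation flags autofluorescence artifacts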). As to conditions: actives raise or lower the signal. The procedure, abridged:
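Using three independent plate-reader runs, nominal 100 uM chemicals were checked for intrinsic fluorescence (ex 460 nm). DMSO defined the baseline for bidirectional fitting.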

The subject of the next assay is SRD5A2 (gene 6716). Put plainly: CCTE_Deisenroth_5AR_NBTE_ratio: CCTE's 5alpha-reductase NanoBRET Target Engagement Assay - Ratio, Deisenroth Lab (AID 2284322; active = hit-call score of the fitted dose curve at least 0.9, where 1 is the maximum; inactive = score below 0.9). As to conditions: actives raise or lower the signal. The procedure, abridged:
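Reverse-transfect HEK293T with pNLF1-C-SRD5A2, express 20 h. Pre-incubate cells with chemical 3 h (8-point series, 10 nM - 29.9 uM, duplicate). Add testosterone tracer, 2 h more. Add substrate/inhibitor, read donor and acceptor emission.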

The next assay concerns SERPINA7 (gene 6906). Description: CCTE_GLTED_hTBG: CCTE's human Thyroxine-binding Globulin (TBG) Inhibition Assay, Great Lakes Toxicology and Ecology Division (GLTED) Lab (AID 2284343).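 Note: active chemicals lower fluorescence versus DMSO baseline by displacing probe.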 In outline: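 Measures how far test chemicals displace ANSA bound to purified human TBG. The read-out is fluorescence at 380 nm excitation and 475 nm emission, taken after 2 h of incubation.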

The nature of assay [9]: Tanguay_ZF_120hpf_MO24: Oregon State University Tanguay Lab 24 Hour Post-fertilization zebrafish Assay for Mortality (AID 2284389; active = hit-call score of the fitted dose curve at least 0.9, where 1 is the maximum; inactive = score below 0.9). The procedure, abridged:
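Dechorionated wild-type zebrafish embryos, 1 per well, statically exposed from 6 hpf at 28C, 0.64% DMSO final. Mortality scored as binary present/absent at 24 hpf by brightfield microscopy, relative to DMSO.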

Assay [10] is described as follows: IUF_NPC4_neurite_area_120hr: Leibniz Research Institute for Environmental Medicine (IUF) 120-hour Neuronal Morphology Assay for Neurite Area (NPC4) (AID 2284305). In outline: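 Human fetal neural progenitor spheres (0.3 mm) plated on poly-D-lysine/laminin in N2 differentiation medium, exposed 120 h (7 concentrations, DMSO ≤0.1%, half-medium refresh day 3). Fixed, TUBB3 immunostained; mean neurite area per neuron by Omnisphero skeletonization.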

A short description of assay [11]: IUF_NPC2-5_cytotoxicity_72hr: Cytotoxicity Assessment at 72 hours in the Leibniz Research Institute for Environmental Medicine (IUF) Neural Progenitor Cell Migration and Differentiation Assay for Cytotoxicity (NPC2-5) (AID 2284306).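 Note: LDH release into supernatant measured by resorufin fluorescence marking membrane damage.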 In outline:
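Human fetal primary neural progenitor spheres (0.3 mm) plated on poly-D-lysine/laminin in N2 differentiation medium, exposed from day 0 at 37C. LDH-dependent resazurin-to-resorufin fluorescence in supernatant at 72 h; 7 concentrations, DMSO at most 0.1%.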

Assay [12] in a line: IUF_NPC2-5_cytotoxicity_120hr: Cytotoxicity Assessment at 120 hours in the Leibniz Research Institute for Environmental Medicine (IUF) Neural Progenitor Cell Migration and Differentiation Assay (NPC2-5) (AID 2284307). The procedure, abridged:
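Membrane-integrity loss is quantified by LDH in supernatant after five days of exposure of migrating, differentiating human fetal NPC spheres; seven serially diluted concentrations are tested with DMSO kept at or below 0.1%.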

Assay [13] is described as follows: IUF_NPC2-5_cell_number_120hr: Cell Number Assessment at 120 hours in the Leibniz Research Institute for Environmental Medicine (IUF) Neural Progenitor Cell Migration and Differentiation Assay (NPC2-5) (AID 2284308; active = hit-call score of the fitted dose curve at least 0.9, where 1 is the maximum; inactive = score below 0.9;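 note: count of Hoechst-stained nuclei in migration zone around plated human neural progenitor spheres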). The procedure, abridged: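 Seven-point serial dilutions plus solvent control were applied to plated 0.3 mm hNPC spheres at differentiation start, with medium half-replaced at day 3. Nuclei positive for Hoechst in the migration zone were enumerated at 120 h.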

Assay [14] is described as follows: IUF_NPC2-5_viability_120hr: Viability Assessment at 120 hours in the Leibniz Research Institute for Environmental Medicine (IUF) Neural Progenitor Cell Migration and Differentiation Assay (NPC2-5) (AID 2284312; active = hit-call score of the fitted dose curve at least 0.9, where 1 is the maximum; inactive = score below 0.9). The procedure, abridged:
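Human fetal neural progenitor spheres (0.3 mm) plated on poly-D-lysine/laminin in N2 differentiation medium, exposed 120 h with half-medium refresh at day 3. Viability by alamar blue resazurin fluorescence; 7 concentrations, DMSO max 0.1%.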

Assay [15] in a line: IUF_NPC1_cytotoxicity_72hr: Cytotoxicity Assessment at 72 hours in the Leibniz Research Institute for Environmental Medicine (IUF) Neural Progenitor Cell Proliferation Assay (NPC1) (AID 2284332).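 Note: rising LDH signal means more cytotoxicity.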 The procedure, abridged:
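hNPC spheres (fetal brain, gestational week 16-19) grown under proliferative EGF/FGF conditions, pH 7.2-7.6, were treated continuously for 72 h. Cytotoxicity came from LDH-coupled resazurin fluorescence in each well's supernatant.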

The structures appear in SMILES notation. Results filed as inconclusive are left out. Activity calls are given as the source filed them. Rule for the calls, unless noted: active = hit-call score of the fitted dose curve at least 0.9, where 1 is the maximum; inconclusive = response in the unintended direction; inactive = score below 0.9.

As to `O=P(O)(O)OCCC(F)(F)C(F)(F)C(F)(F)C(F)(F)C(F)(F)C(F)(F)F`, the call in assay [1], in assay [2], in [3], in assay [5] and in assay [6] was inactive. The AC50 in assay [4] was 57.9 µM (active).

Take `FC(F)(F)C(F)(F)C(F)(F)C(F)(F)C(F)(F)C(F)(F)CC1CO1` (centres undefined): the result in [1], in [2], in assay [3], in assay [4], in assay [5] and in assay [6] was inactive.

Turning to `O=C(O)C(F)(F)C(F)(F)OC(F)(F)F`, the outcome in assay [1], in [2], in [3], in [4], in assay [5] and in assay [6] was inactive. For the same compound, the AC50 in the assay with TTR (gene 7276) is 31.7 µM (active).

As to `CCN(Cc1cccc(S(=O)(=O)O)c1)c1ccc(C(=C2C=CC(=[N+](CC)Cc3cccc(S(=O)(=O)O)c3)C=C2)c2ccc(O)cc2S(=O)(=O)[O-])cc1`, the AC50 in the assay on IYD (gene 389434) was 66.1 µM (active); in assay [8], 1.52 µM (active); with SRD5A2 (gene 6716), 1.56 µM (active); in the assay on SERPINA7 (gene 6906) it was 25.4 µM (active). In assay [7], the call was inactive.

As for `FC(F)(F)C(F)(F)C(F)(F)CI`, the compound was classed as inactive in assay [1], in assay [2], in [3], in assay [4], in assay [5] and in assay [6].

Turning to `CC(C)(C)C(=O)CC(=O)C(F)(F)C(F)(F)C(F)(F)F`, the outcome (with TTR (gene 7276); in assay [2]; in assay [3]; in assay [4]; in [5]; in assay [6]) was inactive.

Consider `C=C(C)C(=O)OCC(F)(F)C(F)(F)C(F)(F)F`, for which the compound was classed as inactive in assay [1], in assay [2], in assay [3], in assay [9], in assay [4] and in [5]. Besides, the result in [6] was inactive.

In the case of `O=C(O)C(F)(F)C(F)(F)C(F)(F)C(F)(F)C(F)(F)C(F)(F)C(F)(F)C(F)(F)Cl`, the AC50 is 74.4 µM (active) in the assay on IYD (gene 389434); 0.252 µM (active) with TTR (gene 7276); 62.6 µM (active) with SERPINA7 (gene 6906); 37.2 µM (active) in assay [5]; 37.2 µM (active) in [6]. Besides, the outcome in assay [1], in [2], in assay [3] and in assay [4] was inactive.

With `FC(F)(F)C(F)(F)C(F)(F)C(F)(F)CCI`, the call in assay [1], in assay [2], in [3], in assay [4], in assay [5] and in assay [6] was inactive. Moreover, the AC50 in the assay on TTR (gene 7276) is 75 µM (active); with SERPINA7 (gene 6906), 46.7 µM (active).

For `CC(CCl)OP(=O)(OC(C)CCl)OC(C)CCl` (centres undefined), the call in assay [10], in [11], in assay [12], in assay [13], in assay [14] and in [1] was inactive. Further, the outcome in [15], in assay [2] and in assay [3] was inactive.

As usually defined, the AC50 is the midpoint of the concentration-response curve, whichever way the signal moves.
